Assay results reported in PubChem BioAssay (Tox21).
Inconclusive results are not listed. Calls of active or inactive are those of the source. Calls follow the shape of the dose curve; as a rule, active = well fitted activation curve with a large enough effect in the repeat runs; inconclusive = weak or mixed curves; inactive = no such curve, though single readings can be large or run the other way.

Test: qHTS assay for small molecules that induce genotoxicity in human embryonic kidney cells expressing luciferase-tagged ATAD5 (AID 651632); also: nearly all actives have a fitted effect of over 15% in size
Settings: HEK293T ATAD5-luciferase induction, 16 h; series mostly up to 83.3 µM; activation: at the top concentration
Source text: U.S. Tox21 Program National Center for Advancing Translational Sciences [NCATS] NIH Chemical Genomics Center [NCGC] U.S. Environmental Protection Agency [EPA] National Institutes of Environmental Health Sciences [NIEHS] National Toxicology Program [NTP] U.S. Food and Drug Administration [FDA] Tox21 Assay Overview: As cancer cells divide rapidly and during every cell division they need to duplicate their genome by DNA replication. The failure to do so results in the cancer cell death. Based on this concept, many chemotherapeutic agents were developed but have limitations such as low efficacy and severe side effects etc. A new cell based assay was developed to find the compounds that effectively block DNA replication either by directly damaging DNA or by inhibiting other cellular mechanisms. Enhanced Level of Genome Instability Gene 1 (ELG1; human ATAD5) protein levels increase in response to various types of DNA damage. Using a luciferase reporter-gene tagged with ATAD5, a cell-based assay [developed by Kyungjae Myung, NHGRI, NIH] was used to measure the induction of ATAD5 in human embryonic kidney cells (HEK293T). So, increase in luciferase activity can be used to identify the compounds that cause genetic stress.
Tox21 Assay Protocol Summary: For genotoxicity screening, 2,000 cells in 5 uL/well were dispensed into white, solid-bottom 1536-well plates using a Multidrop Combi (Thermo Scientific) dispenser. Following transfer of 23 nL compound or DMSO vehicle by a pin tool, the plates were incubated 16 hr at 37C and 5% CO2. 5 ul Amplite (AAT Bioquest, Inc.) was then added to each plate and following 30 min incubation at room temperature, luciferase activity was quantified on a ViewLux CCD-based plate reader.
% is scaled to controls: 0 for no effect and ±100 for the full control effect.

Structure (SMILES)	Potency	activation
C(=NC1CCCCC1)=NC1CCCCC1	inactive	
COC(=O)C(Cl)C(=O)OC		0.34% (inactive)
CCOC(=O)[C@]1(c2ccccc2)Oc2ccccc2[C@@H]1N		-8.14% (inactive)
CC(C)=CCOc1c2occc2cc2ccc(=O)oc12		2.57% (inactive)
N#CCc1ccccc1		1.18% [at 95.3 µM] (inactive)
C=CC(=O)NCNC(=O)C=C		5.76% (inactive)
O=C1c2ccccc2C(=O)C1C(=O)C(c1ccccc1)c1ccccc1		-3.45% (inactive)
CNC(C)Cc1ccccc1OC (stereo not given)		1.14% (inactive)
COC(N)=O		-1.88% (inactive)
CC/C(=N\OC/C=C/Cl)C1=C(O)CC(C2CCOCC2)CC1=O (stereo not given)		-1.23% (inactive)
C=CCOC(C)=O		-3.42% (inactive)
II		-1.12% (inactive)
CN1C[C@H](CNC(=O)OCc2ccccc2)C[C@@H]2c3cccc4c3c(cn4C)C[C@H]21		-6.09% (inactive)
CC(=O)C(C)(C)C		-2.77% [at 95.3 µM] (inactive)
[O-][Cl+]O		-1.34% (inactive)
CN1C(=O)NC(=O)C(C)(C2=CCCCC2)C1=O (stereo not given)	inactive	
CCOP(=O)(OCC)Oc1ccc([N+](=O)[O-])cc1	inactive	
CN1C(=O)C(O)N=C(c2ccccc2)c2cc(Cl)ccc21 (stereo not given)		6.67% [at 95.3 µM] (inactive)
Nc1ccc([N+](=O)[O-])cc1[N+](=O)[O-]		0.346% (inactive)
NC(=O)C(Cl)(Cl)Cl		4.63% [at 95.3 µM] (inactive)

Structure (SMILES)	Potency	activation
Brc1ccc(Oc2ccccc2)cc1	inactive	
Clc1cccc(SC2CCNCC2)n1		-5.84% (inactive)
CC1(C)CCC(Cc2ccc(Cl)cc2)C1(O)Cn1cncn1 (stereo not given)		-10.1% (inactive)
c1ccoc1		1% (inactive)
C=C(C#N)CCC#N		1.92% (inactive)
CCOP(=S)(Oc1ccc([N+](=O)[O-])cc1)c1ccccc1 (stereo not given)		-1.73% (inactive)
CCCCCCCCCC(=O)O[C@H]1CC[C@H]2[C@@H]3CCC4=CC(=O)CC[C@@H]4[C@H]3CC[C@]12C		4.95% (inactive)
Cc1ccc(N)cc1C		-0.462% [at 95.3 µM] (inactive)
Brc1ccccc1		0.263% (inactive)
Clc1ccc(C(OCCN2CCCCC2)c2ccccc2)cc1 (stereo not given)		-10.1% [at 39.1 µM] (inactive)
COP(=S)(Oc1cc(Cl)c(Br)cc1Cl)c1ccccc1 (stereo not given)		-8.2% (inactive)
CC(C)(C)C(O)C(Oc1ccc(Cl)cc1)n1cncn1 (stereo not given)		-5.26% (inactive)
ClCc1ccccc1		-2.36% (inactive)
CC(C)(CCl)C(=O)Cl		4.87% (inactive)
O=NN1CCNCC1		0.296% [at 95.3 µM] (inactive)
CC(Cl)Cl		4.37% (inactive)
CC(C)N(CCC(C(N)=O)(c1ccccc1)c1ccccn1)C(C)C (stereo not given)		-1.97% (inactive)
N#C/C(N)=C(/N)C#N		2.84% (inactive)
Cc1c(F)c(F)c(COC(=O)C2C(/C=C(\Cl)C(F)(F)F)C2(C)C)c(F)c1F (stereo not given)		-4.62% (inactive)
C=CC[C@]1(O)CC[C@H]2[C@@H]3CCC4=CC(=O)CCC4=C3C=C[C@@]21C		-4.45% (inactive)
